Assay results published in the supplement of paper PMC6555819.

Each sequence was assayed on LXRb:RXRa (NR concentration 270 nM, RXRa partner concentration 90 nM) (assay: PBM binding z-score (relative to random genomic background probes); higher = stronger binding; sequences stand for … in GC…GCGATTGACAGCGTAGAATGAAGG).
Summary of the method: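 Ligand-free nuclear receptor dimers were bound for 1 h to custom Agilent 4×180K protein-binding microarrays. Detection used antibodies against each partner (one per run). Binding z-scores rest on regression-normalized fluorescence, with random background probes as the reference.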

| Sequence | PBM binding z-score |
| --- | --- |
| CGAACGAAGGCATGAGTTGATAGCAAATGCCGAT | -0.751 |
| AGTCAAAGTTCAACTAGGTAACGTAAGATATGCT | 4.22 |
| CCTTCCGGGTCACGAGGTTATAGCACGACGAGCG | 3.92 |
| CCTACTGGGCCCAGGTCATTGATCAGTCAAAGCA | 1.88 |
| CTACCAAGGTGAACAAGGTAGTTGATTACTATTC | 0.647 |
| TCTATAAGTTGATTAGGGCAACCGAAACAGCGGA | 0.135 |
| CCTAGCAGGCCAATATGGGTCACTCAAGGCTTGA | 1.41 |
| GCTCGGAGGCCAAGGTCAGAGCTTTGTCCGTAGA | 0.907 |
| GCTATTAGATGAAAGGGCAACCGAATGATTCTCG | 0.469 |
| CCCACTGGGCCATCAGGTCATTGATATCAACGTT | 1.63 |
| ACAGACAGGTGATGAAGGAAACTCAGGCTATCAT | -0.383 |
| ACTAGTTGGTCAGCTGAGGTCACGCACAATTCGG | 3.79 |
| ATCTCTAGGTAACAAGTTCAGTTAAAGAGAGGAC | 0.642 |
| CGTCAAAGTTCAACTAAGGTAACGTAAAGCACGC | 4.24 |
| CCTAGCAGGCCAGGGCCACTCAAGCATTTCGCTT | -1.04 |
| CCTACTGGGCCATCAGGTCTTTGATATCAACGTT | -0.159 |
| AGTCAAAGTTCATCTAGGTAACGTCAGATATGCT | 4 |
| ACTAGCAGGCCAAGGGTCACTCATGATTAGTCCG | 2.52 |
| TCATATAGGTAAAGGTGAAAGTTGAACGATATGA | 1.89 |
| TGAATGAGTTTAAAGATCAGGGAACGTGGCGTCG | -0.0738 |
| CGTCCACGGTCAATGCTAGGTCAGTGAAAGCATT | 0.337 |
| CAAACTCGGTCACCGGAAGGTCAAAGTCCGCATG | 3.86 |
